Source: PubChem (several laboratories)
Compounds with a hit are over-represented: about 3.5% of the library has one in this group of screens.
PPC-1+TRAIL kill: compounds killing PPC-1 cancer cells with TRAIL present, primary screen, TRAIL potentiator project, ATPLite luminescence, uHTS; PPC-1 cells + TRAIL, ATPLite viability luminescence; cell killing (% activity), % at 4 µM or 5 µM; 220,000 tested, 0.41% active;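 active means cell killing above 50% in the first pass at 4 µM, then a duplicate retest at 5 µM averaging 50% or more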
TRAIL sens C8: viability loss with TRAIL in NB7+C8 cells, primary screen, TRAIL sensitizer project, cell-based, ATPlite luminescence; inhibition (viability loss, TRAIL sensitization), % at 10 µM; 360,000 tested, 1% active;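 active means compounds causing at least 50% loss of cell viability in the single-dose screen, relative to plate controls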
Platelet DG rel: inhibitors of platelet dense granule secretion, primary screen, cell-based, MLPCN, human platelets. human platelet-rich plasma, SFLLRN dense granule ATP release, luminescence. inhibition, %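 (compounds screened at 7.5 µM in platelet-rich plasma)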. 300,000 tested, 0.22% active;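 active means mean replicate score, as percent of positive control, at or above 50; inconclusive means mean below 50 but at least one replicate at or above 50; inactive means mean and every replicate below 50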
HSP90 refold inh: HSP90 inhibitors, primary screen, cell lysate, luminescence. Rabbit reticulocyte lysate, luciferase refolding luminescence, 3 h. AID 1789, 2009. 290,000 tested, 0.91% active. Heat shock protein HSP 90 (rabbit reticulocyte lysate; luciferase refolding). inhibition, % at 5.6 µM;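 active means inhibition above the screen-wide mean plus 3 SD, computed separately per campaign, cut at about 16% in these data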;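 further: inhibitors lower the luminescence because luciferase stays unfolded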
TWEAK-Fn14 inh: inhibitors of TWEAK-Fn14 signaling, primary screen, luciferase reporter cells, uHTS. 360,000 tested, 2% active. AID 1159606, 2016. inhibition, % at 10 µM. TWEAK-stimulated Fn14 reporter cells, luciferase luminescence, 8 h; in the data active means inhibition above about 50%
TROY NFkB inh: inhibitors of TROY-driven NF-kB signaling, primary screen, Q293 LMP1-TROYcd cells, NF-kB luciferase, uHTS; Q293 LMP1-TROYcd NF-kB luciferase reporter, 4 h; inhibition, % at 10 µM; 360,000 tested, 0.98% active;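 active means compounds whose plate-normalised and pattern-corrected inhibition of the luciferase reporter signal at the single screening dose is 50% or more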
Each line names hits and unclear results; the compound was inactive in the other large screens.

COc1cccc2c1C(=O)c1c(O)c3c(c(O)c1C2=O)CC(O)(C(C)=NO)CC3OC1CC(N)C(O)C(C)O1 (stereo not given)	TRAIL sens C8 53.4 (no result: PPC-1+TRAIL kill, Platelet DG rel, HSP90 refold inh)
COc1ccc2c(c1)c(C(=O)C(C)N1CCCCC1)c(C)n2C (stereo not given)	none (no result: PPC-1+TRAIL kill)
CC1OC(OC2C(O)CC(OC3C(O)CC(OC4CCC5(C)C(CCC6C5CCC5(C)C(C7=CC(=O)OC7)C(O)CC65O)C4)OC3C)OC2C)CC(O)C1O (stereo not given)	TRAIL sens C8 60.5, TWEAK-Fn14 inh 81.2 (no result: PPC-1+TRAIL kill, Platelet DG rel, HSP90 refold inh)
CCN1C(=O)CC(=O)N(CC)C1=S	none (no result: PPC-1+TRAIL kill, Platelet DG rel, HSP90 refold inh)
CC1CC2(C)C(CCC3C2CCC2(C)C(OP(=O)(N4CC4)N4CC4)CCC32)CC1=O (stereo not given)	none (no result: PPC-1+TRAIL kill, Platelet DG rel, HSP90 refold inh)
CC(=O)OC1CC2(O)C3CCC4CC(O)CCC4(C)C3CCC2(C)C1C1=CC(=O)OC1 (stereo not given)	TRAIL sens C8 66.4, TWEAK-Fn14 inh 85.1 (no result: PPC-1+TRAIL kill, Platelet DG rel, HSP90 refold inh)
CC(=O)OC1CC(OC2C(O)CC(OC3C(O)CC(OC4CCC5(C)C(CCC6C5CCC5(C)C(C7=CC(=O)OC7)C(O)CC65O)C4)OC3C)OC2C)OC(C)C1OC1OC(CO)C(O)C(O)C1O (stereo not given)	TRAIL sens C8 62.5, TWEAK-Fn14 inh 82.8 (no result: PPC-1+TRAIL kill, Platelet DG rel, HSP90 refold inh)
COC(=O)C1=C(c2ccc(OCc3ccccc3)cc2)C[C@@H]2CC[C@H]1N2C(=O)NCc1ccccc1C(F)(F)F	none (no result: PPC-1+TRAIL kill, Platelet DG rel, HSP90 refold inh)
COC1CCC(OC2CC(C3(C)CCC4(CC(O)C(C)C(C(C)/C=C(\C)C(=O)C(C)CC(C)C(=O)O)O4)O3)OC3(OC(C4OC(O)(CO)C(C)CC4C)CC3C)C2C)OC1C (stereo not given)	TRAIL sens C8 81.4, TWEAK-Fn14 inh 50.0, TROY NFkB inh 55.0 (no result: PPC-1+TRAIL kill, Platelet DG rel, HSP90 refold inh)
c1ccc(CNCCc2c[nH]c3ccccc23)cc1	none (no result: PPC-1+TRAIL kill)
O=c1c2ccccc2nc(-c2ccco2)n1-c1nccs1	none
O=c1[nH]c2ccccc2n1C1CCN(C(c2ccccc2)c2nnnn2-c2ccc3c(c2)OCCO3)CC1 (stereo not given)	TWEAK-Fn14 inh 52.4 (no result: PPC-1+TRAIL kill, Platelet DG rel, HSP90 refold inh)
Cc1ccccc1-n1c(O)c(/C=C2/C(c3ccccc3)=Nc3ccccc32)c(=O)[nH]c1=O	TWEAK-Fn14 inh 55.6
CCCCCCCCCCCCCCCC[N+](C)(C)C	TRAIL sens C8 85.0 (no result: PPC-1+TRAIL kill, HSP90 refold inh)
Cc1nn(Cc2ccccc2)c(C)c1C(=O)O	none
Cc1cccc(-n2c(O)c(/C=C3/C(c4ccccc4)=Nc4ccccc43)c(=O)[nH]c2=O)c1	TWEAK-Fn14 inh 52.9
COc1ccc(-n2c(O)c(/C=C3\C=Nc4ccc(Br)cc43)c(=O)[nH]c2=O)c(OC)c1	TWEAK-Fn14 inh 55.2 (no result: PPC-1+TRAIL kill)
O=c1[nH]c(=O)n(-c2ccccc2F)c(O)c1/C=C1\C=Nc2ccccc21	TWEAK-Fn14 inh 54.2 (no result: PPC-1+TRAIL kill)
O=C1NC(=O)N(c2ccccc2)C(=O)/C1=C\C=C\c1ccccc1	TWEAK-Fn14 inh 67.4
COC1C(OC(=O)c2ccc(C)[nH]2)C(O)C(Oc2ccc3c(O)c(NC(=O)c4ccc(O)c(CC=C(C)C)c4)c(=O)oc3c2Cl)OC1(C)C (stereo not given)	TROY NFkB inh 54.9 (no result: Platelet DG rel)
CN1C2CCC1/C(=C/c1ccccn1)C(=O)/C2=C\c1ccccn1	TRAIL sens C8 85.9, TWEAK-Fn14 inh 100.3 (no result: Platelet DG rel)
CCC/C=C(\CCC)C(NP(=O)(c1ccccc1)c1ccccc1)c1ccccc1 (stereo not given)	none (no result: PPC-1+TRAIL kill, TRAIL sens C8, HSP90 refold inh, TWEAK-Fn14 inh, TROY NFkB inh)
CC1=C(O)C(=O)C=C2C1=CC=C1C2(C)CCC2(C)C3CC(C)(C(=O)O)CCC3(C)CCC12C (stereo not given)	TRAIL sens C8 88.9, TWEAK-Fn14 inh 106.1, TROY NFkB inh 89.4 (no result: PPC-1+TRAIL kill, Platelet DG rel, HSP90 refold inh)
O=C(c1ccco1)c1cn(Cc2ccccc2)c2ccccc12	TWEAK-Fn14 inh 101.5
COC(=O)C1=Nc2ccccc2/C1=C\c1c(O)n(-c2cc(OC)ccc2OC)c(=O)[nH]c1=O	TWEAK-Fn14 inh 59.9
COc1ccc2[nH]c(C)c(CCNCc3cc(OC)c4c(c3)OCO4)c2c1	TROY NFkB inh 64.1 (no result: PPC-1+TRAIL kill, Platelet DG rel, HSP90 refold inh)
Cc1ccc(N2C(=O)CC(=O)NC2=O)cc1Cl	none (no result: PPC-1+TRAIL kill)
